About 2,000 (36%) of roughly 5,500 compounds were called active. Not shown: some 18% with an inconclusive outcome. Some of the results follow. Unmarked numbers belong to inactive results. Rule as the data show it: active = normalized growth mostly below about 0.91 (no sharp cut-off); inconclusive = no clear call, values can overlap the other calls; inactive = mostly above about 0.92.
Assay: chemical genetic growth profiling, strain panel (AID 1159580);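 also: tested at 20 µM; growth read once vehicle control cultures reached saturation at 30 °C; 1 = growth at the plate median or of vehicle wells; lower values mean less growth of the strain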
Settings: S. cerevisiae deletion strains, growth OD
[1] = locus YDL101C, strain DUN1, hits give low values
[2] = locus YHR030C, strain SLT2, hits give low values

Work on `O=C(CSCc1c(F)cccc1Cl)NC1Cc2ccccc2C1` yielded a normalized growth (locus YAL013W, strain DEP1, hits give low values) of 0.984, a normalized growth (locus YBR229C, strain ROT2, hits give low values) of 0.973 and a normalized growth [1] of 0.995. The normalized growth (locus YDR150W, strain NUM1, hits give low values) was 0.959, the normalized growth (locus YEL061C, strain CIN8, hits give low values) was 0.949 and the normalized growth (locus YGR078C, strain PAC10, hits give low values) was 0.978. It also gave a normalized growth [2] of 0.776, a normalized growth (locus YHR087W, strain rtc3, hits give low values) of 0.962 and a normalized growth (locus YJR043C, strain POL32, hits give low values) of 0.991. The normalized growth (locus YJR075W, strain HOC1, hits give low values) was 0.944, the normalized growth (locus YLR039C, strain RIC1, hits give low values) was 0.925 and the normalized growth (locus YLR058C, strain SHM2 (second series), hits give low values) was 0.973. For the same compound, the normalized growth (locus YLR085C, strain ARP6, hits give low values) was 0.906, the normalized growth (locus YLR262C, strain YPT6, hits give low values) was 0.964 and the normalized growth (locus YML094W, strain GIM5, hits give low values) was 0.956. For the same compound, the normalized growth (locus YMR219W, strain ESC1, hits give low values) was 0.97, the normalized growth (locus YMR263W, strain SAP30, hits give low values) was 0.991 and the normalized growth (locus YMR307W, strain GAS1, hits give low values) was 0.628 (active). The normalized growth (locus YNL128W, strain TEP1, hits give low values) was 0.988, the normalized growth (locus YNL153C, strain GIM3, hits give low values) was 0.977 and the normalized growth (locus YNL298W, strain CLA4 (second series), hits give low values) was 0.944. It also gave a normalized growth (locus YNL322C, strain KRE1, hits give low values) of 0.973, a normalized growth (locus YNR030W, strain Alg12, hits give low values) of 0.943 and a normalized growth (locus YPL055C, strain LGE1, hits give low values) of 0.944. The normalized growth (locus YPL241C, strain CIN2, hits give low values) was 0.938 and the normalized growth (locus YPR135W, strain CTF4, hits give low values) was 0.76.

For `O=C(CSCc1csc2ccccc12)Nc1ccc(F)c(Cl)c1`, the normalized growth (locus YAR019C, strain CDC15, hits give low values) was 0.978, the normalized growth (locus YBL105C, strain PKC1, hits give low values) was 0.977 and the normalized growth (locus YBR135W, strain CKS1, hits give low values) was 0.973. For the same compound, the normalized growth (locus YBR136W, strain MEC1, hits give low values) was 0.981, the normalized growth (locus YBR160W, strain CDC28, hits give low values) was 0.974 and the normalized growth (locus YDL017W, strain CDC7, hits give low values) was 0.98. It also gave a normalized growth (locus YDL028C, strain MPS1, hits give low values) of 0.982, a normalized growth [1] of 0.999 and a normalized growth (locus YDL108W, strain KIN28, hits give low values) of 0.973. For the same compound, the normalized growth (locus YDL132W, strain cdc53, hits give low values) was 0.982, the normalized growth (locus YDL214C, strain PRR2, hits give low values) was 0.885 and the normalized growth (locus YDR052C, strain DBF4, hits give low values) was 0.99. For the same compound, the normalized growth (locus YDR054C, strain cdc34, hits give low values) was 0.97, the normalized growth (locus YDR226W, strain ADK1, hits give low values) was 0.986 and the normalized growth (locus YDR477W, strain SNF1, hits give low values) was 0.909. It also gave a normalized growth (locus YER123W, strain YCK3, hits give low values) of 0.884, a normalized growth (locus YER133W, strain GLC7, hits give low values) of 0.921 and a normalized growth (locus YFL009W, strain cdc4, hits give low values) of 0.978. The normalized growth (locus YFL029C, strain CAK1, hits give low values) was 0.975, the normalized growth (locus YFR003C, strain YPI1, hits give low values) was 0.978 and the normalized growth (locus YFR019W, strain FAB1, hits give low values) was 0.93. The normalized growth (locus YFR028C, strain CDC14, hits give low values) was 0.975, the normalized growth (locus YGR040W, strain KSS1, hits give low values) was 0.917 and the normalized growth (locus YGR052W, strain FMP48, hits give low values) was 0.925. The normalized growth (locus YGR092W, strain DBF2, hits give low values) was 0.878, the normalized growth [2] was 0.821 (active) and the normalized growth (locus YHR079C, strain IRE1, hits give low values) was 0.858. For the same compound, the normalized growth (locus YHR082C, strain KSP1, hits give low values) was 0.896, the normalized growth (locus YHR205W, strain SCH9, hits give low values) was 0.845 and the normalized growth (locus YIL147C, strain SLN1, hits give low values) was 0.984. For the same compound, the normalized growth (locus YJL095W, strain BCK1, hits give low values) was 0.877, the normalized growth (locus YJL128C, strain PBS2, hits give low values) was 0.946 and the normalized growth (locus YJL157C, strain FAR1, hits give low values) was 0.875. For the same compound, the normalized growth (locus YJR016C, strain ILV3, hits give low values) was 0.972, the normalized growth (locus YJR066W, strain TOR1 (second series), hits give low values) was 0.893 and the normalized growth (locus YJR066W, strain TOR1, hits give low values) was 0.889. For the same compound, the normalized growth (locus YKL048C, strain ELM1, hits give low values) was 0.952, the normalized growth (locus YKL067W, strain YNK1, hits give low values) was 0.897 and the normalized growth (locus YKL101W, strain HSL1, hits give low values) was 0.89. For the same compound, the normalized growth (locus YKL193C, strain SDS22, hits give low values) was 0.977, the normalized growth (locus YKL203C, strain TOR2, hits give low values) was 0.96 and the normalized growth (locus YLR113W, strain HOG1, hits give low values) was 0.68 (active). The normalized growth (locus YLR133W, strain CKI1, hits give low values) was 0.899, the normalized growth (locus YLR403W, strain SFP1, hits give low values) was 0.889 and the normalized growth (locus YML070W, strain DAK1, hits give low values) was 0.849. It also gave a normalized growth (locus YMR001C, strain CDC5, hits give low values) of 0.977, a normalized growth (locus YMR205C, strain PFK2 (second series), hits give low values) of 0.904 and a normalized growth (locus YMR277W, strain FCP1, hits give low values) of 0.978. For the same compound, the normalized growth (locus YNL006W, strain LST8, hits give low values) was 0.978, the normalized growth (locus YNL020C, strain ARK1, hits give low values) was 0.887 and the normalized growth (locus YNL161W, strain CBK1, hits give low values) was 0.977. It also gave a normalized growth (locus YNL183C, strain NPR1, hits give low values) of 0.879, a normalized growth (locus YNL207W, strain RIO2, hits give low values) of 0.974 and a normalized growth (locus YNL222W, strain SSU72, hits give low values) of 0.966. It also gave a normalized growth (locus YNL307C, strain MCK1 (second series), hits give low values) of 0.877, a normalized growth (locus YOL078W, strain AVO1, hits give low values) of 0.979 and a normalized growth (locus YOL136C, strain PFK27, hits give low values) of 0.843. For the same compound, the normalized growth (locus YOR061W, strain CKA2, hits give low values) was 0.895, the normalized growth (locus YOR119C, strain RIO1, hits give low values) was 0.965 and the normalized growth (locus YOR231W, strain MKK1, hits give low values) was 0.814. It also gave a normalized growth (locus YOR329C, strain SCD5, hits give low values) of 0.982, a normalized growth (locus YPL031C, strain PHO85, hits give low values) of 0.906 and a normalized growth (locus YPL153C, strain RAD53, hits give low values) of 0.897. For the same compound, the normalized growth (locus YPL204W, strain HRR25, hits give low values) was 0.907, the normalized growth (locus YPL209C, strain IPL1, hits give low values) was 0.973 and the normalized growth (locus YPL256C, strain CLN2, hits give low values) was 0.754 (active). The normalized growth (locus YPR025C, strain CCL1, hits give low values) was 0.975, the normalized growth (locus YPR106W, strain ISR1, hits give low values) was 0.961 and the normalized growth (locus YPR111W, strain DBF20, hits give low values) was 0.952. For the same compound, the normalized growth (strain NNK1, hits give low values) was 0.956 and the normalized growth (strain TSCII, hits give low values) was 0.977.

Reference: PubChem BioAssay AID1159580 (chemical genetic matrix, 2015)
